# FLuc counter – firefly luciferase modulation, counter-screen for miR-21 project | purified FLuc, Km substrates, luminescence inhibition | Potency, µM (series often up to 57.5 µM), for the others: at the top dose activity change, negative = inhibition, actives largely listed as inhibitors | actives 6.9% (n = 360,000) | AID 588342 | P08659;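 further: plate controls were vehicle for no effect and reference inhibitor for full effect; nearly all actives have a fitted effect of over 55% in size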
# Target sequence (P08659 whole entry, looked up): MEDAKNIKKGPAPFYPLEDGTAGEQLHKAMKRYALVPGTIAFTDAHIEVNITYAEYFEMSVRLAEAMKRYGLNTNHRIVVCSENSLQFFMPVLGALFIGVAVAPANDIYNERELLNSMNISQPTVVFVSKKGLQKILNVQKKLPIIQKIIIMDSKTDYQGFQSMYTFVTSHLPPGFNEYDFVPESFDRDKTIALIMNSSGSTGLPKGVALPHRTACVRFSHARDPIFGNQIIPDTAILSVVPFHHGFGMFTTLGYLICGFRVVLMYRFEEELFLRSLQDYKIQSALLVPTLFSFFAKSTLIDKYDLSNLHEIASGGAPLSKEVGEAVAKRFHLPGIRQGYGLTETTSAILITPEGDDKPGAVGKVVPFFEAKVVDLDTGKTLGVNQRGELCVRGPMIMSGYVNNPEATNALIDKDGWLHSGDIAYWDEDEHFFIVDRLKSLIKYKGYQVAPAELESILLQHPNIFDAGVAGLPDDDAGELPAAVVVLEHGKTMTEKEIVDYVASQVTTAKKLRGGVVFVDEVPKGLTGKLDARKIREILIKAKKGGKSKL
#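 Purified P. pyralis luciferase, 10 nM final, with Km-level 10 uM D-luciferin and 10 uM ATP in 50 mM Tris acetate pH 7.5, 10 mM Mg acetate, 0.01% Tween-20, 0.05% BSA; 6-point qHTS titration about 60 µM downward; luminescence read.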
# NPC1 promoter act – NPC1 promoter activation. Huh7 NPC1 promoter luciferase reporter, 24 h. Potency, µM (doses to about 9.22 µM), without a hit: at the top dose activation, hits mostly activators. actives 2.4% (n = 320,000); further: % of control where 0% means no effect; nearly all actives have a fitted effect of over 60% in size
#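 Luminescence read-out of NPC1 promoter-driven luciferase in stably transfected Huh7 cells; compounds delivered in DMSO and left 24 h at 37C, 5% CO2, qHTS titration format.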
# KinaseGlo FLuc – blocks Kinase-Glo luciferase, a counter-screen artifact; Kinase-Glo luciferase, ATP luminescence, 8 min; actives 0.28% (n = 200,000); Q27757; Potency, µM (series often up to 38.3 µM), for the others: top-dose activity change, negative = inhibition, most hits filed as inhibitors; further: on the % scale 0 is the no-effect control and ±100 the full control effect; nearly all actives have a fitted effect of over 60% in size
#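 Inhibition of Kinase-Glo luciferase light generation was assessed at 10 uM ATP in pH 7.2 imidazole buffer, with luminescence measured after eight minutes at ambient temperature.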
# SMN2 splice up – increases expression of the SMN2 splice variant; HEK293 SMN2-luciferase splicing reporter, luminescence, 30-36 h; Potency, µM (highest dose often 46.1 µM), for the others: at the highest dose activity change, positive = activation, usual class: activators; AID 1458; actives 2.8% (n = 210,000); further: % of control where 0% means no effect; nearly all actives have a fitted effect of over 55% in size
#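 qHTS luciferase splicing reporter: luminescence rises when SMN2 exon 7 is included in transfected HEK293 cells. Compound exposure lasted 30-36 h at 37C, with 4.5 mM final sodium butyrate as control, followed by a ONE-Glo read.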
# ELG1 genotox – inducers of genotoxicity in HEK293T ELG1-luciferase cells. AID 504466. actives 1.3% (n = 330,000). Potency, µM (top dose mostly 46 µM), for inactives: at the top dose activity change, positive = activation, hits mostly activators. HEK293T ELG1-luciferase reporter, luminescence, 16 h; further: % of control where 0% means no effect; nearly all actives have a fitted effect of over 60% in size
#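 ELG1-luciferase HEK293T cells, 2,000/well; compound pinned in; 16 hr, 37 °C, 5% CO2; ONE-Glo, 30 min RT; luminescence on CCD imager.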
# Rab9 prom act – activates the Rab9 promoter. Huh7 Rab9 promoter-luciferase reporter, luminescence, 24 h. Potency, µM (series often up to 9.22 µM), for inactives: top-dose activation, negative = inhibition, most hits filed as activators. actives 2.8% (n = 320,000); further: % of control where 0% means no effect; nearly all actives have a fitted effect of over 60% in size
#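 Huh7 cells stably carrying a Rab9 promoter-luciferase reporter, 1500 cells per well in OP-MEM I with 10% FBS, treated with compound 24 hours at 37C. Luciferase activity read by luminescence after 10 minutes with Amplite reagent.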
# * = called active by the depositor; ? = inconclusive; . = no result given; [ ] = another dose, or the depositor's remark. Only some compounds are listed: those with a hit (about 7.4% of all), similar ones and a draw of the others. The call rests on the fitted dose curve; in most records, active means well fitted curve in the direction sought with a large enough effect; inconclusive means small, poorly fitted or top-dose-only effect, or another doubt; inactive means no such curve, though single readings can be large; an effect the other way counts as inactive or inconclusive. Potency means the concentration at half of the fitted maximal effect.
SMILES,FLuc counter,NPC1 promoter act,KinaseGlo FLuc,SMN2 splice up,ELG1 genotox,Rab9 prom act
COc1ccc(C(=O)/C=C/c2ccccc2)c(O)c1,6µM*,?,1%,-19%,-3%,?
Nn1c(-c2cccs2)nc2sc3c(c2c1=O)CCCC3,2.4µM*,1%,-11%,6.3µM*,2.3µM*,6.3µM*
COc1cccc(CNC(=O)CN(c2cc(C)cc(C)c2)S(=O)(=O)c2c(C)noc2C)c1,3%,-1%,-5%,11%,-10%,3.5µM*
c1ccc(-c2cccs2)nc1,5%,1%,.,.,-2%,0%
Cc1[nH]n(-c2ccccc2)c(=O)c1N=Nc1ccc(C(=O)O)cc1,7.6µM*,23%,.,.,12%,28%
CCCCCN=C(C)c1c(O)c2ccccc2oc1=O,17µM*,?,.,.,?,?
Cn1cc(CCNC(=O)CC2C(=O)NCCN2CC(c2ccccc2)c2ccccc2)cn1 (centres undefined),1%,0%,.,.,1%,1%
CC(=O)Nc1ccc2c(c1)CCC2=O,-1%,0%,-2%,13%,0%,-1%
COc1ccc(/C=C2\SC(=S)N(CC3CCCO3)C2=O)cc1 (centres undefined),11µM*,6%,.,.,10%,25%
COc1ccc(OC)c(-c2csc(NC(=O)Cc3cccs3)n2)c1,13µM*,-4%,0%,-22%,0%,-3%
COc1ccccc1C(=O)NCC(=O)N/N=C/c1ccc2c(c1)OCO2,17µM*,-2%,.,.,4%,0%
CC(C)(C)C(=O)Nc1ccc(-c2nc3ccccc3s2)cc1,0.015µM*,.,.,.,.,.
Cc1cc(C(=O)CS(=O)(=O)c2ccc(F)cc2)cc(C)c1O,?,23%,.,.,?,-2%[1.84 µM]
Cc1ccc(OCCCC(=O)Nc2nc3ccccc3[nH]2)cc1,3%,7%,3%,9%,0%,3%
FC(F)(F)Oc1ccccc1-c1nnc(-c2cccc(C(F)(F)F)c2)o1,-3%,0%,.,.,-1%,-5%
Cc1ccc(C(=O)Nc2ccc(CN3CCS(=O)(=O)CC3)cc2)cc1C,19µM*,?,.,.,14%,?
CC(C)c1ccc(OCC(=O)Nc2ccc(OC(F)(F)F)cc2)cc1,1%,1%,.,.,-1%,-1%
CCOC(=O)C1=CN(Cc2ccco2)S(=O)(=O)NC1c1ccc(C(F)(F)F)cc1 (centres undefined),.,.,.,.,1%,.
O=C(NC(=S)Nc1ccc(N2CCOCC2)c(Cl)c1)C(c1ccccc1)c1ccccc1,9%,-1%,-1%,3%,-3%,3%
Nc1ncnc2c1ncn2[C@@H]1O[C@H](COP(=O)(O)OP(=O)(O)OP(=O)(O)OP(=O)(O)OC[C@@H]2O[C@H](n3cnc4c(N)ncnc43)[C@@H](O)[C@@H]2O)[C@H](O)[C@H]1O,.,.,4.5µM*,2%,.,.
COCCN(C(=O)C1CC1)c1nnc(-c2ccc(C)cc2)s1,?,16%,2%,-15%,6%,11%
COc1ccccc1-c1cnn2c(NCCc3ccccc3)cc(C)nc12,11µM*,15%,.,.,10%,19%
CCN(CC)S(=O)(=O)c1cccc(C(=O)Nc2cc(C)on2)c1,-14%,-1%,.,.,1%,-1%
Cc1cccc(OCCSc2cc(C)nc(N)n2)c1,?,-4%,-3%,-3%,1%,0%
Cc1ccc2nc(N3CCN(c4ccccc4F)CC3)c(C=O)c(=O)n2c1,-12%,-8%,6%,.,3%,2%
SMILES,FLuc counter,NPC1 promoter act,KinaseGlo FLuc,SMN2 splice up,ELG1 genotox,Rab9 prom act
Cc1cccc(C(=O)Oc2ccc(/C=N/NC(=O)c3cc(O)cc(O)c3)cc2)c1,?,-1%,.,.,7%,4%
CCC(C(=O)NCc1ccccc1OC)c1ccccc1 (centres undefined),-4%,-4%,-2%,3%,-2%,-5%
COc1ccc2nc(SCCC(=O)O)cc(C)c2c1,?,-2%,.,.,3%,-2%
Cn1c(/N=C/c2c[nH]c3ccccc23)nc2ccccc21,0.13µM*,0%,.,.,-2%,5%
O=C(NC1CCCCC1)c1cc(S(=O)(=O)N2CCOCC2)ccc1Cl,2%,1%,.,.,-4%,-5%
CCOC(=O)c1ccc(NC(=O)CN2C(=O)C(C)SC(C)C2=O)cc1 (centres undefined),?,-1%,1%,8%,-2%,0%
CCC(NC(=O)c1cc(COc2ccc(Cl)cc2OC)on1)c1ccncc1 (centres undefined),4.8µM*,3.5µM*,.,.,?,4µM*
O=C(O)C(=O)/C(=C\c1ccccc1)c1ccc2ccccc2n1,-19%,3%,8%,.,9.2µM*,2%
N/C(Cc1cccs1)=N\OC(=O)COc1ccc(Cl)cc1Cl,15µM*,28%,-2%,41%,16µM*,23%
O=C(/C=C/c1ccccc1Cl)Nc1ccncc1,4.3µM*,?,2%,17%,11%,2.8µM*
CCc1nnc(NC(=O)CC(=O)Nc2ccccc2C(=O)O)s1,15µM*,18%,-5%,-11%,1%,?
COc1cccc(CC(=O)N2CCC(n3nccc3NC(=O)C3CC3)CC2)c1,-2%,9%,.,.,14%,4%
O=C(NC(=S)NCc1ccc(-c2nc3ccccc3s2)cc1)c1ccco1,2.7µM*,3.2µM*,.,.,16µM*,4µM*
CCNC(=O)c1ccc2c(c1)S(=O)(=O)c1ccccc1C2=O,-2%,0%,1%,-1%,7%,-6%
CCN(CC(=O)NCc1ccc(Cl)cc1)C(=O)/C=C/c1ccc(Cl)c([N+](=O)[O-])c1,9.5µM*,13%,.,.,-6%,2%
CCC(=O)Nc1nc(C)c(-c2csc(Nc3ccc(C(=O)O)cc3)n2)s1,17µM*,-3%,.,.,0%,7%
O=C(Nc1ccccc1O)c1cc2cc(Br)ccc2oc1=O,?,3.5µM*,.,.,?,?
CC(C)NC(=O)c1sc(=S)n2c1[nH]c(=O)c1ccc(C(=O)NCCc3ccc(Cl)cc3)cc12,?,-2%,.,.,-5%,-3%
COc1ccc(Cc2nnc(SCC(=O)N3CCCCC3)o2)cc1,-2%,-4%,-1%,9%,-3%,0%
Cc1cc(C)nc(Nc2ccccc2Br)n1,-14%,2%,0%,-1%,5%,0%
Cc1ccn2c(=O)nc(SCC(=O)N3CCCCC3)nc2c1,-1%,7%,.,.,-11%,-1%
O=C(Nc1nnc(SCC(=O)N2CCCc3ccccc32)s1)c1cccc2ccccc12,?,8%,-1%,-9%,-6%,7%
Cc1ccc(-c2cc3ccccc3nc2N2CCCC2)cc1,-2%,-3%,2%,-32%,-2%,0%
